Bioassay records deposited in PubChem by Milwaukee Institute for Drug Discovery.
Cy5 interf NS3h – enhances or quenches Cy5 fluorescence in NS3h assay; Cy5-dT15 DNA with NS3h, fluorescence interference; actives lie on both sides; signal over control mean, under 1 quenches; fluorescence interference ratio at 100 µM; 6% of 16,000 active;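 active means compound fluorescence over control fluorescence at most 0.8, a quencher, or at least a set upper limit, an enhancer; inactive means ratio between 0.8 and the set upper limit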
NS3h inh CB – blocks HCV NS3 helicase binding to DNA. AID 687043. NS3h Cy5-dT15 DNA binding, fluorescence polarization. 1.6% of 16,000 active. inhibition, % at 100 µM;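 active means inhibition above the average over every tested compound plus 3 SD, cut at about 40% in these data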
NS3h confirm – confirmation of hepatitis C virus NS3 helicase inhibitors; shares compounds with NS3h inh CB; 20% of 240 active; AID 720485; inhibition, % at 100 µM; NS3h binding to Cy5-dT15 DNA, fluorescence polarization;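 active means percent inhibition of 50% or more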
SSB FP counter – disrupts E. coli SSB binding to DNA in counter-screen | shares compounds with NS3h inh CB | 40% of 240 active | inhibition, % at 100 µM | E. coli SSB binding Cy5-dT15, fluorescence polarization;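 active means inhibition of at least 50%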;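 further: displacers lower Cy5 polarization so higher inhibition means more SSB displaced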
Target sequence (P0AGE0 whole entry, looked up): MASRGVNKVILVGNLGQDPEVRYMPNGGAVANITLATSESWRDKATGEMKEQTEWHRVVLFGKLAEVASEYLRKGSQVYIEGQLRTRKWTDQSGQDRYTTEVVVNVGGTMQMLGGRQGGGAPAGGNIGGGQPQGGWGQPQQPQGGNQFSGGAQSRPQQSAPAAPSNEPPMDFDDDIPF
Cy5 SSB fluor CB – counter-screen for HCV NS3 helicase inhibitors: fluorescence interference | 8% of 240 active | Cy5-dT15/E. coli SSB fluorescence interference; actives lie on both sides | shares compounds with NS3h inh CB | fluorescence interference ratio at 100 µM | AID 720487;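 active means fluorescence interference ratio at or above 1.2, signal boosting, or at or below 0.8, signal quenching; inactive means ratio between 0.8 and 1.2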;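 further: ratio of compound well signal to mean negative control signal so 1 means no effect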
Cy5 fluor confirm – Cy5 fluorescence interference, confirmation counter-screen; shares compounds with NS3h inh CB; Cy5-dT15 DNA/NS3h fluorescence interference counterscreen; fluorescence interference ratio at 100 µM, hits read low; 44% of 240 active; AID 720489;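 active means fluorescence interference ratio at or below 0.8 quencher or at or above a set limitenhancer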;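 further: ratio of compound fluorescence to mean of negative controls so 1 means no interference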
* marks the source's active call; other numbers are inactive results; nt = not tested or not shown. A selection: hits, their analogues and other compounds. The true share with any hit is near 6.9%.

SMILES	Cy5 interf NS3h	NS3h inh CB	NS3h confirm	SSB FP counter	Cy5 SSB fluor CB	Cy5 fluor confirm
O=C1NC(=O)N(c2ccc(Cl)cc2)C(=O)/C1=C\c1cc(Br)cc(Cl)c1O	0.889	14.5	nt	nt	nt	nt
O=C1NC(=O)N(c2ccccc2F)C(=O)/C1=C/c1ccc(-c2cc(C(=O)O)ccc2Cl)o1	1.07	35.9	92.2*	28.4	0.976	0.831
COc1ccc(N2C(=O)/C(=C/c3ccc(-c4cc(C(=O)O)ccc4Cl)o3)C(=O)NC2=S)cc1	1.13	32.7	35.1	67.2*	0.879	0.805*
Cc1ccc(N2C(=O)NC(=O)/C(=C\c3ccc(-c4ccc(Cl)c(C(=O)O)c4)o3)C2=O)cc1	0.986	62.2*	75.3*	62.4*	0.921	1.01
O=C1NC(=O)C(=Cc2ccc(-c3ccc(C(=O)O)cc3)o2)C(=O)N1	0.968	69.4*	28.8	32.0	0.903	0.796*
Cc1ccc(C(=O)Nc2ccc(N/C(N)=N\[N+](=O)[O-])cc2)cc1	1.05	-1.8	nt	nt	nt	nt
O=C(Cn1c[n+]([N-][N+](=O)[O-])cn1)Nc1ccc([N+](=O)[O-])cc1	0.999	12.2	nt	nt	nt	nt
CSc1ccc(CN2CCN(Cc3cc(Br)ccc3O)CC2)cc1	0.926	-3.4	nt	nt	nt	nt
Cc1ccc(C)c(COc2cc(C)cc3oc(=O)c4c(c23)CCC4)c1	1.12	8.2	nt	nt	nt	nt
O=C(CF)NC(Nc1ccc(Br)cc1)C(Cl)(Cl)Cl (stereo not given)	0.922	-0.3	nt	nt	nt	nt
